Experimental data published in PubChem BioAssay (NCATS).
Inconclusive results are not listed. This is one part of the list. A call without a number means that no potency is given here. The source made the active and inactive calls. Unless noted, the call rests on the fitted dose curve; in most records, active means well fitted curve in the direction sought with a large enough effect; inconclusive means small, poorly fitted or top-dose-only effect, or another doubt; inactive means no such curve, though single readings can be large; an effect the other way counts as inactive or inconclusive.

Experiments:
[1] = biological target: DNA dC->dU-editing enzyme APOBEC-3G (Homo sapiens) (UniProt Q9HC16); assay: qHTS for inhibitors of Vif-A3G interactions: Validation (AID 588379)
Chain of DNA dC->dU-editing enzyme APOBEC-3G (Homo sapiens) (Q9HC16 whole entry, looked up): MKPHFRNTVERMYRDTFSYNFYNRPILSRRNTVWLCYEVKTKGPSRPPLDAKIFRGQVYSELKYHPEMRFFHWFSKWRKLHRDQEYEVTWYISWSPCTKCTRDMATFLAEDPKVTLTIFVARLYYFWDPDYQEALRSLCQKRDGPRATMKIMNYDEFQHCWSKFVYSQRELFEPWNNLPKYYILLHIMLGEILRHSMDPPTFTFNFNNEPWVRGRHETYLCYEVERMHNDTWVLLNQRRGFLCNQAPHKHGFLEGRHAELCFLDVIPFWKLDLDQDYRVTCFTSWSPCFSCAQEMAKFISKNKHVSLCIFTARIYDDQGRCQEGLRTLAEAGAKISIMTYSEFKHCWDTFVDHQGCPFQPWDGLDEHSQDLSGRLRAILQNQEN
In short: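 HeLa cells stably expressing Vif and A3G-eYFP, 700 cells/well, incubated overnight at 37 deg C, then exposed to compound overnight at 37 deg C. Inhibition of Vif-mediated degradation read as increased yellow fluorescence (Ex 488/Em 500-530) by laser-scanning cytometry.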

[2] = biological target: Lethal(3)malignant brain tumor-like protein 1 (Homo sapiens) (UniProt Q9Y468); assay: qHTS Assay for the Inhibitors of L3MBTL1: Hit Validation (AID 540279); conditions: L3MBTL1 methyl-lysine binding inhibition, biochemical qHTS; further: potency means the concentration at half of the fitted maximal effect; nearly all actives have a fitted effect of over 70% in size
Chain of Lethal(3)malignant brain tumor-like protein 1 (Homo sapiens) (Q9Y468 whole entry, looked up): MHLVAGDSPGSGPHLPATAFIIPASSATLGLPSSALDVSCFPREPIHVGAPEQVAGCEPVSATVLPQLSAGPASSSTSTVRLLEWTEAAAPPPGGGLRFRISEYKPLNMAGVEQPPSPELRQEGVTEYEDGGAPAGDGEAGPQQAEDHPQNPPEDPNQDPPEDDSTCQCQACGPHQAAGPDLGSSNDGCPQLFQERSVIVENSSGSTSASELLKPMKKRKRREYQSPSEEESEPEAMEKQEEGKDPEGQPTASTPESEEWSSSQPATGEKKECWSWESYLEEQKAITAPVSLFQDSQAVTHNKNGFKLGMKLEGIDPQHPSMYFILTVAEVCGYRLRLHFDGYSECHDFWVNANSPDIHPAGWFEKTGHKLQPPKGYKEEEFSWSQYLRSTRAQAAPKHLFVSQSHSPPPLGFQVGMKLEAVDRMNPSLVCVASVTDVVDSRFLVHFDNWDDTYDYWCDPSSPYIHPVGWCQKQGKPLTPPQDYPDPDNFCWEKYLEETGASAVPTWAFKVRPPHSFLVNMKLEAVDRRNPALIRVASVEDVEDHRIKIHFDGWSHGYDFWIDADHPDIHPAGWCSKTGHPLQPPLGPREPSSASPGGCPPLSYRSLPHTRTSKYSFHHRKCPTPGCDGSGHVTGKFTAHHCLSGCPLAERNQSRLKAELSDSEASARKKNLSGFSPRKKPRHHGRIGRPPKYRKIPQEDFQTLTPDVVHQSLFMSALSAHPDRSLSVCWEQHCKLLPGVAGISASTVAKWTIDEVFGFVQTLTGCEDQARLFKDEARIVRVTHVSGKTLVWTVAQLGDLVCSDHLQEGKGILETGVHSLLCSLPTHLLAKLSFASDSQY
In short: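 AlphaScreen displacement: 50 nM L3MBTL1 bound to 75 nM biotin-H3K9me1 peptide for 30 min, compound added for 30 min at room temperature, then beads at 10 ug/mL final for 30 min in the dark. Cefsulodin titration served as intraplate control.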

[3] = biological target: DNA polymerase iota (Homo sapiens) (UniProt Q9UNA4); assay: qHTS for Inhibitors of Polymerase Iota: Confirmatory Assay for Cherry-picked Compounds (AID 720496); conditions: Pol iota primer extension, TAMRA/BHQ fluorescence; further: potency means the concentration at half of the fitted maximal effect
Chain of DNA polymerase iota (Homo sapiens) (Q9UNA4 whole entry, looked up): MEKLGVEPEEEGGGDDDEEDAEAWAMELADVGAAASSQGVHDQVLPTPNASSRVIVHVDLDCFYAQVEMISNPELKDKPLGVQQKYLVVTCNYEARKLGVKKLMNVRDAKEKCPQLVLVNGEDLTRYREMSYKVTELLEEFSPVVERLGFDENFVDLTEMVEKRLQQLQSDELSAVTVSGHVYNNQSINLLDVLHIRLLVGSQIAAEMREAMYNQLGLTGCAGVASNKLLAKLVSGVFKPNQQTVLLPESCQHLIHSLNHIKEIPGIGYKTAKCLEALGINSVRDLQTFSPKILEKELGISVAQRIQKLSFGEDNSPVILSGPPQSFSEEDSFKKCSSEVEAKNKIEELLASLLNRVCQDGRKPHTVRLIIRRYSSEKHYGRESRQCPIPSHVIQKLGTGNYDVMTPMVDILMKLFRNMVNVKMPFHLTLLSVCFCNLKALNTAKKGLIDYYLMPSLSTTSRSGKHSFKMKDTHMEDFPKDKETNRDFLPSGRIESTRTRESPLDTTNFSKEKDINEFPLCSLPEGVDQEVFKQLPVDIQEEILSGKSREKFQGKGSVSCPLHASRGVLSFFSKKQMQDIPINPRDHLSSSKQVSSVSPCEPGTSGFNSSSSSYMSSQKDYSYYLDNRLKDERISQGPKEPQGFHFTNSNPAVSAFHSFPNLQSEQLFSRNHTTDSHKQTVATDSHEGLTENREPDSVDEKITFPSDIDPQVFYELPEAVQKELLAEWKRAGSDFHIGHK
In short: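 Human Pol iota (10 nM) was preincubated 15 min at room temperature with compound, then started with 50 nM TAMRA/BHQ-2 quenched primer-template substrate. Fluorescence (ex 525/em 598 nm) was read at 0 and 10 min.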

[4] = biological target: Flap endonuclease 1 (Homo sapiens) (UniProt P39748); assay: qHTS Assay for the Inhibitors of FEN1: Confirmatory Assay for Cherry-picked Compounds (AID 720498); conditions: FEN1 flap cleavage, TAMRA/BHQ2 fluorogenic DNA substrate; further: potency means the concentration at half of the fitted maximal effect; nearly all actives have a fitted effect of over 60% in size
Chain of Flap endonuclease 1 (Homo sapiens) (P39748 whole entry, looked up): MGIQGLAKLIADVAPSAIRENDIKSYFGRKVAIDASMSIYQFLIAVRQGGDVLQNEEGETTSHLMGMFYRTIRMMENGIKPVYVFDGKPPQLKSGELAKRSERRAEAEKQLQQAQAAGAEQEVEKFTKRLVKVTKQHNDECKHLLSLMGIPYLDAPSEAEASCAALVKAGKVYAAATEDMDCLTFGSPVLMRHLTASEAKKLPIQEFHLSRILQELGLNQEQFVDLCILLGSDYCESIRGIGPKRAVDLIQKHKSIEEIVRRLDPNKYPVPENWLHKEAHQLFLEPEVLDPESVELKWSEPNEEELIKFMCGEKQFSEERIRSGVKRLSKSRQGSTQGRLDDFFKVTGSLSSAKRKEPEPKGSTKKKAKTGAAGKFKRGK
In short: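 FEN1 at 10 nM was preincubated with compound for 15 min at room temperature, then 50 nM (final) double-flap DNA substrate was added. TAMRA fluorescence released from the BHQ-2-quenched flap was read at 0 and 15 min (ex 525/em 598 nm).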

[5] = biological target: DNA polymerase eta (Homo sapiens) (UniProt Q9Y253); assay: qHTS for Inhibitors of Polymerase Eta: Confirmatory Assay for Cherry-picked Compounds (AID 720502); conditions: Pol eta primer extension, TAMRA/BHQ fluorescence, 10 min; further: potency means the concentration at half of the fitted maximal effect
Chain of DNA polymerase eta (Homo sapiens) (Q9Y253 whole entry, looked up): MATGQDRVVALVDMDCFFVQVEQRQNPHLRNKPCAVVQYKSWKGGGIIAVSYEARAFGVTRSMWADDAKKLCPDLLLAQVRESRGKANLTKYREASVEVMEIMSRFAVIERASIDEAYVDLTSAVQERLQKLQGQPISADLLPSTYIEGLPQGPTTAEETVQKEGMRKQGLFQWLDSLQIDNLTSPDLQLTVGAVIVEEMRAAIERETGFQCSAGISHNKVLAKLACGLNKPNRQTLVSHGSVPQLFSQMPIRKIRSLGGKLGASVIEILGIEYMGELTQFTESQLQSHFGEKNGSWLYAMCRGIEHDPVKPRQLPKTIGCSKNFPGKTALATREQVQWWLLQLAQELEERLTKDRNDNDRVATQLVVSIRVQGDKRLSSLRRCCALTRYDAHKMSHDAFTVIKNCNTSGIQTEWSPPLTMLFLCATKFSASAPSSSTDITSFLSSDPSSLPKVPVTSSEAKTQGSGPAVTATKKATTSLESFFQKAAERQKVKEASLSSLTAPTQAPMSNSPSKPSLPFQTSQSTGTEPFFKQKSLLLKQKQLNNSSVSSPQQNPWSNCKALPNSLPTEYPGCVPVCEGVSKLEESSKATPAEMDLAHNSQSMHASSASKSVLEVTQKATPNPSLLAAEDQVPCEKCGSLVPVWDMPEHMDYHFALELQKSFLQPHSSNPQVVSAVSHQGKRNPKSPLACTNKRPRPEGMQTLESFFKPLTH
In short: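 Quenched-fluorescence replication assay: 10 nM Pol eta, 50 nM substrate final, 15 min compound preincubation at room temperature, 10 min kinetic reaction read at 525/598 nm.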

[6] = biological target: DNA polymerase kappa (Homo sapiens) (UniProt Q9UBT6); assay: qHTS for Inhibitors of Polymerase Kappa: Confirmatory Assay for Cherry-picked Compounds (AID 720501); conditions: purified Pol-kappa, fluorescent strand-displacement substrate; further: potency means the concentration at half of the fitted maximal effect
Chain of DNA polymerase kappa (Homo sapiens) (Q9UBT6 whole entry, looked up): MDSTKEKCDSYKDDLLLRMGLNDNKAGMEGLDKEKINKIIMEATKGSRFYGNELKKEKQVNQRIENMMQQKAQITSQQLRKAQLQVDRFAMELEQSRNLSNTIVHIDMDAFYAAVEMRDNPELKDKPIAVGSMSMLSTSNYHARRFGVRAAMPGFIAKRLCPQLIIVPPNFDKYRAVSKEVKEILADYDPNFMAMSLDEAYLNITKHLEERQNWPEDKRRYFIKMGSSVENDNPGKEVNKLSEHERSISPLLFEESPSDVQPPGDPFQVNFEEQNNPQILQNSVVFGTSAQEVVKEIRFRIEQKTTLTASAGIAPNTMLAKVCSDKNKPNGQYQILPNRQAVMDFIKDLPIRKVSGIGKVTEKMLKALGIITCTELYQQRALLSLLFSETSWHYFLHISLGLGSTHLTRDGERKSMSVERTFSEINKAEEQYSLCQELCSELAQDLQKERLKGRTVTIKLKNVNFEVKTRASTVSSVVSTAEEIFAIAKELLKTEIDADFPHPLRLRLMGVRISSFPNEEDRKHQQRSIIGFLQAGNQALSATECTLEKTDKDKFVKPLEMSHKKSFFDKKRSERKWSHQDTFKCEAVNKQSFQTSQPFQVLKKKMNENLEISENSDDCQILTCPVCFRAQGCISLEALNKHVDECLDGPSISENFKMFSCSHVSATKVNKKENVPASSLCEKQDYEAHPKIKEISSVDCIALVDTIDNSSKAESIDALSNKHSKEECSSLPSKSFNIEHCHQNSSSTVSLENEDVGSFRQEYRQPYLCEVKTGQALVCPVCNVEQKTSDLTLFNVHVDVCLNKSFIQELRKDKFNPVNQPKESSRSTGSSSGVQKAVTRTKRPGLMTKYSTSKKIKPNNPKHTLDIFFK
In short: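 Strand-displacement fluorescence read-out: TAMRA reporter released from a BHQ-2-quenched template, measured at 525/598 nm over a 10 min kinetic window. Substrate was 50 nM final; enzyme was 10 nM Pol-kappa, preincubated 15 min at room temperature with compound.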

[7] = qHTS Assay for the Inhibitors of L3MBTL1: Hit Validationin AlphaScreen Counterscreen (AID 602224)
In short: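 Using a biotin-His6 bridge (1 nM) between streptavidin donor and Ni-chelate acceptor beads at 10 ug/mL each, hit compounds were checked for assay-technology artifacts; activity here flags false positives from the primary screen.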

[8] = biological target: Mitogen-activated protein kinase 10 (Mus musculus) (UniProt Q61831); assay: JNK3 AlphaScreen Assay (AID 530; active means well fitted curve in either direction with a large enough effect, not every such curve was filed as active;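 further: kinase came from lysate of stimulated human HepG2 cells; signal reports phosphorylation of biotinylated GST-cJun 1-79 at Ser73 with 10 µM ATP; series mostly up to about 57 µM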)
In short: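 Room-temperature AlphaScreen kinase assay; pre-activated HepG2 lysate as JNK3 source, biotin-GST-cJun(1-79) substrate, 10 uM ATP, compound 15 min preincubation.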

[9] = biological target: Cytochrome P450 3A4 (Homo sapiens) (UniProt P08684); assay: qHTS Assay for Activators of Cytochrome P450 3A4 (AID 885); further: nearly all actives have a fitted effect of over 65% in size
Chain of Cytochrome P450 3A4 (Homo sapiens) (P08684 whole entry, looked up): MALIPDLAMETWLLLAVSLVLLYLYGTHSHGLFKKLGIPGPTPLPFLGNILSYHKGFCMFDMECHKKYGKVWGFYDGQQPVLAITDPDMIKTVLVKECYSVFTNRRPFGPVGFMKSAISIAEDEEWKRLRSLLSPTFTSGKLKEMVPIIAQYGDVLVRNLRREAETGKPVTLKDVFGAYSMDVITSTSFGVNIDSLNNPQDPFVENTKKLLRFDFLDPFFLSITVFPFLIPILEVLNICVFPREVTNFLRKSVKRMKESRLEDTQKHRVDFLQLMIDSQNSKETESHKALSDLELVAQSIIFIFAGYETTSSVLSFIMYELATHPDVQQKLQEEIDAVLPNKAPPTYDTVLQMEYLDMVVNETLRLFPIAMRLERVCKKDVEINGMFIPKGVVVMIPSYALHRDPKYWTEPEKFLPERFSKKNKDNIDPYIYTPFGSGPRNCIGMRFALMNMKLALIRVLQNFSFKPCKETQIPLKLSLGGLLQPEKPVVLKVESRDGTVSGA
In short: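 Human CYP3A4 (20 nM) with Luciferin-PPXE at 25 uM (its KM) in 200 mM KPO4; 10 min compound preincubation, then NADPH regeneration and 60 min reaction at RT. Luciferin read by luminescence; normalized to 57 uM ketoconazole full inhibition.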

[10] = biological target: Cytochrome P450 3A4 (Homo sapiens) (UniProt P08684); assay: qHTS Assay for Inhibitors and Substrates of Cytochrome P450 3A4 (AID 884); further: nearly all actives have a fitted effect of over 50% in size; further: potency means the concentration at half of the fitted maximal effect
In short: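 20 nM human CYP3A4 with 25 uM Luciferin-PPXE (at KM) in 200 mM KPO4, preincubated 10 min with compound; NADPH regeneration started a 60 min RT reaction. Luciferin detected by luminescence, normalized to 57 uM ketoconazole as full inhibition.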

SMILES: C1CCN2CC3CC(CN4CCCC[C@@H]34)C2C1 (some centres undefined)
- Potency [1]: inactive

SMILES: COc1cc([C@@H]2c3cc4c(cc3C(OC3OC5COC(C)OC5C(O)C3O)C3COC(=O)[C@@H]32)OCO4)cc(OC)c1O (some centres undefined)
- Potency [1]: inactive

SMILES: CC1C(=O)OC2CC34C5CC(C(C)(C)C)C36C(OC(=O)C6O)OC4(C(=O)O5)C21O (centres undefined)
- Potency [1]: inactive

SMILES: CC1(C)S[C@H]2[C@@H](NC(=O)C(N)c3ccccc3)C(=O)N2[C@H]1C(=O)O (some centres undefined)
- Potency [1]: inactive

SMILES: COc1ccc(Cc2nnc(NC(=O)Cc3cccs3)s2)cc1
- Potency [2]: 1.19 µM (active)
- Potency [3]: 16.8 µM (active)
- Potency [4]: 84.9 µM (active)
- Potency [5]: 19 µM (active)

SMILES: COCCNC(=O)Nc1ccc2nc(-c3ccco3)c(-c3ccco3)nc2c1
- Potency [2]: 1.89 µM (active)
- Potency [3]: 7.52 µM (active)
- Potency [4]: 19 µM (active)
- Potency [6]: 3.77 µM (active)
- Potency [5]: 5.36 µM (active)

SMILES: O=C(COC(=O)c1ccc(F)cc1F)Nc1ncccn1
- Potency [2]: 5.97 µM (active)
- outcome [7]: inactive
- Potency [3]: 21.2 µM (active)
- Potency [5]: 37.9 µM (active)

SMILES: CCCCCCN(C(=O)CCCCCN1C(=O)NC(c2ccc(-c3ccccc3)cc2)C(C(=O)OCc2ccccc2)=C1C)C(C(=O)NCCCC)c1ccccc1 (centres undefined)
- outcome [8]: inactive
- Potency [9]: inactive

SMILES: COC(=O)CNC(=O)C1(CC(C)C)C=CCN1C(=O)c1ccccc1 (centres undefined)
- outcome [8]: inactive
- Potency [9]: inactive

SMILES: CCN(C(=O)Cc1nc(N)n[nH]1)C1(C(=O)Nc2ccccc2)CCCCC1
- Potency [2]: 26.7 µM (active)

SMILES: COC(=O)CNC(=O)C1(C)C=CC2(CCCCC2)N1C(=O)OC (centres undefined)
- outcome [8]: inactive
- Potency [9]: inactive

SMILES: COC(=O)CCCCCN1C(=O)NC(CC2CC2)C(C(=O)OCc2ccccc2)=C1C (centres undefined)
- outcome [8]: inactive
- Potency [9]: inactive

SMILES: C[C@@H]1C=C[C@](Cc2ccccc2)(C(=O)NCCCNc2ncc(C(F)(F)F)cc2Cl)N1C(=O)c1ccccc1
- outcome [8]: inactive
- Potency [9]: inactive

SMILES: C[C@H]1[C@H](C)CC[C@]2(C(=O)O)CC[C@]3(C)C(=CCC4[C@@]5(C)C[C@@H](O)[C@H](O)[C@@](C)(CO)[C@@H]5CC[C@]43C)[C@H]12 (some centres undefined)
- Potency [9]: inactive
- Potency [1]: inactive

SMILES: Cc1cccc(-c2cc(=O)c3cc(Br)ccc3o2)c1
- Potency [10]: 12.6 µM (active)
- Potency [9]: inactive
- Potency [1]: inactive

SMILES: COc1ccc(-c2coc3cc(OC4OC(CO)C(O)C(O)C4O)cc(O)c3c2=O)cc1 (centres undefined)
- Potency [10]: inactive
- Potency [1]: inactive

SMILES: Cc1cc(=O)cc2oc3cc(N)c(-c4c(C)cc(O)cc4O)c(C)c3nc1-2
- Potency [9]: inactive
- Potency [1]: inactive

SMILES: O=c1cc(-c2ccccc2)oc2cc(O[C@@H]3O[C@H](CO)[C@@H](O)[C@H](O)[C@H]3O)c(O)c(O)c12
- Potency [10]: inactive
- Potency [1]: inactive

SMILES: COc1ccccc1-c1oc2ccccc2c(=O)c1O
- Potency [10]: 25.1 µM (active)
- Potency [1]: inactive

SMILES: C[C@@H]1O[C@@H](OC[C@H]2O[C@@H](Oc3c(-c4cccc(O)c4O)oc4cc(O)cc(O)c4c3=O)[C@H](O)[C@@H](O)[C@@H]2O)[C@H](O)[C@H](O)[C@H]1O
- Potency [10]: inactive
- Potency [1]: inactive

SMILES: O=c1cc(-c2cccc(O)c2)oc2cccc(O)c12
- Potency [10]: 7.94 µM (active)
- Potency [9]: inactive
- Potency [1]: inactive

SMILES: CC(=O)OC1CCC2(C)C3CCC4(C)C(CC5CCCCC54C(C)=O)C3CC(=O)[C@@]2(O)C1 (some centres undefined)
- Potency [10]: 10 µM (active)
- Potency [9]: inactive
- Potency [1]: inactive

SMILES: CNC(=O)Oc1ccc2c(c1)C1(C)CCN(C)C1N2C (centres undefined)
- Potency [10]: inactive
- Potency [1]: inactive

SMILES: CC(C)=CCC/C(C)=C/COc1c2occc2cc2ccc(=O)oc12
- Potency [10]: 1.26 µM (active)
- Potency [9]: inactive
- Potency [1]: inactive

SMILES: OC1CCC2Cc3ccccc3N=C12 (centres undefined)
- Potency [10]: inactive
- Potency [1]: inactive

SMILES: Cc1ccc(CC(Cc2nc3ccccc3[nH]2)c2nc3ccccc3[nH]2)cc1 (centres undefined)
- Potency [10]: 1.26 µM (active)
- Potency [9]: inactive
- Potency [1]: inactive

SMILES: CC(=O)Oc1ccc(/C=C/C(=O)CC2OC(Oc3cc(OC(C)=O)c4c(c3)O[C@@H](c3ccc(OC(C)=O)cc3)CC4=O)C(OC(C)=O)C(OC(C)=O)C2OC(C)=O)cc1 (some centres undefined)
- Potency [10]: inactive
- Potency [1]: inactive

SMILES: COc1cc2c(Cc3c4c5c(cc(OC)c(OC)c5c5c(OC)c(OC)ccc35)CCN4C)c3c4c(cc(OC)c(OC)c4c2cc1OC)CCN3C
- Potency [9]: inactive
- Potency [1]: inactive

SMILES: CC(=O)OC1CCC2(C)C(CCC3(C)C2C(=O)C=C2C4CC(C)(C(=O)OCCN5CCCCC5)CCC4(C)CCC23C)C1(C)C (centres undefined)
- Potency [10]: inactive
- Potency [1]: inactive

SMILES: CC(C)=CCC/C(C)=C\COc1c2ccoc2cc2oc(=O)ccc12
- Potency [10]: 0.794 µM (active)
- Potency [9]: inactive
- Potency [1]: inactive

SMILES: COc1ccc2c(c1OC)C(Cc1ccccc1)N1CCc3cc4c(cc3C1C2)OCO4 (centres undefined)
- Potency [10]: 1 µM (active)
- Potency [9]: inactive
- Potency [1]: inactive

SMILES: O=C(/C=C/c1ccc2c(c1)OCO2)c1cccs1
- Potency [10]: 0.501 µM (active)
- Potency [9]: inactive
- Potency [1]: inactive

SMILES: O=C(/C=C/c1ccc(OCc2ccccc2)cc1)c1cccs1
- Potency [10]: inactive
- Potency [1]: inactive

SMILES: Cc1cccc(-c2cc(=O)c3cc(C)ccc3o2)c1
- Potency [10]: 3.98 µM (active)
- Potency [9]: inactive
- Potency [1]: inactive
